# Reference: PubChem BioAssay (NCI)
# The panel holds about 83,000 compounds, 20% with a hit somewhere; the sample as a whole holds those more often.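 Note: values are percent growth. 100 is the growth of untreated cells, values between 100 and 0 indicate rising inhibition; between -100 and 0 indicates cell death.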 Unmarked numbers belong to inactive results. Calls of active or inactive are those of the source. How the source made its calls: active means growth percent below 10; inactive means the rest.
# Tests used:
# Experiment in all cases: NCI-60 one-dose screen, 48 h (100 = growth as untreated, 0 = no growth, -100 = all killed)
# Details in all cases: 10 µM unless noted
# SK-MEL-2 melanoma = system: SK-MEL-2 melanoma
# SN12C renal = system: SN12C renal
# UO-31 renal = system: UO-31 renal
# TK-10 renal = system: TK-10 renal
# ACHN renal = system: ACHN renal
# CAKI-1 renal = system: CAKI-1 renal
# A498 renal = system: A498 renal
# CCRF-CEM leukemia = system: CCRF-CEM leukemia
# MOLT-4 leukemia = system: MOLT-4 leukemia
# EKVX NSCLC = system: EKVX NSCLC
SMILES,growth (SK-MEL-2 melanoma) [%],growth (SN12C renal),growth (UO-31 renal),growth (TK-10 renal),growth (ACHN renal),growth (CAKI-1 renal),growth (A498 renal),growth (CCRF-CEM leukemia),growth (MOLT-4 leukemia),growth (EKVX NSCLC)
Nc1ccc2c(c1)Cc1cc(NC(=O)C(F)(F)F)ccc1-2,98.6,97.6%,75.7%,106%,104%,96.3%,84.6%,86.3%,109%,
O=S(=O)(NCc1ccccc1)c1ncnc2nc[nH]c12,118,108%,93.8%,115%,105%,104%,124%,83.1%,93.3%,
O=C1CC(C(F)(F)F)Cc2nc3ccc(Br)cc3cc21 (stereo not drawn),107,85.8%,59.7%,145%,91.5%,75.5%,49.7%,98.1%,77.8%,
CN(C)Cc1ccc[nH]1,93.5,70.4%,,131%,101%,81.8%,76.8%,118%,107%,
CCOc1ccc(/C=C(\C#N)c2cc3ccccc3[nH]2)cc1,36.1,62.7%,69.5%,79.3%,81.8%,40.3%,56.9%,63.4%,31.2%,
C[n+]1c2ccccc2nc2c(N)cc(N)cc21,121,5.51% (active),,126%,96.7%,111%,121%,58.8%,34.8%,
Cc1cnc(N)nc1OCCNC(=O)c1cccc(-c2ccc(S(=O)(=O)Nc3ccc4c(c3)N(C(=O)C3CC3)CCC4)cc2)c1,74.4,79.7%,77.1%,93.1%,84.9%,77.4%,40.2%,64.1%,37.7%,
CCN(CC)CCCCCCNc1cccc2cc(Br)cnc12,21.7,104%,61%,58.7%,104%,62.3%,86.3%,57%,9.09% (active),
CCN=Cc1c(O)c(O)c(C(C)C)c2cc(C)c(-c3c(C)cc4c(C(C)C)c(O)c(O)c(C=NCC)c4c3O)c(O)c12,,54.9%,39.2%,43.5%,24.4%,73.3%,69.5%,20.1%,32.8%,30.5%
C[C@@H]1C[C@H]2C(=O)O[C@@H](C)[C@H](NC(=O)[C@H](Cc3cc(F)cc(F)c3)NC(=O)Nc3ccc(C4CC4)cc3F)C(=O)N3CCC[C@H]3C(=O)N3CCCC[C@H]3C(=O)N[C@@H](C)C(=O)N2C1,,15.8%,8.68% (active),38.4%,11.5%,8.8% (active),-5.24% (active),39.9%,28.6%,26.6%
CCN(CC)c1cc(N)c(Cc2c(N)cc(N(CC)CC)cc2Cl)c(Cl)c1,,21.8%,68.5%,82.1%,80.2%,65.7%,76.7%,51.5%,40.8%,31.9%
COc1ccc(OC)c(NC=O)c1,,107%,,102%,106%,95.7%,103%,127%,88.2%,101%
COc1cc2c(cc1OC(C)=O)C(=O)CCCC2,,112%,88.4%,118%,92.5%,73.8%,68.3%,102%,115%,104%
CC(=O)OC[C@]12CC[C@@H]([C@@H](C)C(N)=O)[C@@H]1[C@H]1CC[C@@H]3[C@@]4(C)CC[C@H](OC(C)=O)C(C)(C)[C@@H]4CC[C@@]3(C)[C@]1(C)CC2,,-91.6% [100 µM] (active),-97.5% [100 µM] (active),-35.4% [100 µM] (active),-75.7% [100 µM] (active),-45.8% [100 µM] (active),-81.7% [100 µM] (active),-12.4% [100 µM] (active),-29.1% [100 µM] (active),-25.2% [100 µM] (active)
CCOc1cc(NC(=O)c2ccccc2)c(OCC)cc1N,,113%,102%,112%,118%,102%,113%,107%,101%,113%
COc1ccc(-c2nc3ccccn3c2/C=C/C(=O)c2cc(OC)c(OC)c(OC)c2)cc1OC,,31%,17%,43%,19.9%,8.16% (active),-14.1% (active),16.4%,25.5%,28.5%
O=C(Nc1ccc(CN2CCOCC2)c(C(F)(F)F)c1)c1nc2ccc3[nH]ncc3c2c2c1CCCC2,,94.4%,73%,104%,91.5%,80.9%,113%,84.8%,76.3%,87.3%
Cc1cc(C)c(O)c(CNCCCCCCNCc2cc(C)cc(C)c2O)c1,,29.8%,,-28% (active),-42.3% (active),26.2%,21.4%,-19.9% (active),-28.1% (active),

SMILES,growth (SK-MEL-2 melanoma) [%],growth (SN12C renal),growth (UO-31 renal),growth (TK-10 renal),growth (ACHN renal),growth (CAKI-1 renal),growth (A498 renal),growth (CCRF-CEM leukemia),growth (MOLT-4 leukemia),growth (EKVX NSCLC)
COC(=O)c1c(C)[nH]c(/C=C2\N=C(c3ccc[nH]3)C=C2OC)c1C,,16.9%,-72.6% (active),0.549% (active),-69.1% (active),-25% (active),0.235% (active),15.2%,1.37% (active),-31.8% (active)
O=C(CCN1CCCCC1)c1ccc2ccccc2c1,,96.7%,77.1%,94.5%,116%,98.1%,93.5%,92.3%,108%,112%
COC(=O)[C@@H](NC(=O)NC(=O)NC(=O)CI)C(C)C,,90.1%,-15.4% (active),89.8%,79.8%,-61.6% (active),87.9%,-32.9% (active),10.6%,95.7%
O=C(NCCO)c1cccnc1,,100%,85.2%,81%,110%,98.3%,96.9%,81.4%,107%,109%
C#CCOc1ccc(C2=NN(CC3CC3)C3N=C(Cl)c4ncn(CC5CC5)c4N23)cc1OCC#C (stereo not drawn),,82.2%,,76%,62%,43.7%,50.9%,64.3%,61%,80.1%
CC(C)[C@H]1COC(=O)N1[C@@H]1C(=O)N([C@@H](CCC(=O)N2CCN(C3CCCC3)CC2)C(=O)N[C@@H]2CCCc3ccccc32)[C@@H]1/C=C/c1cccc(Cl)c1,,59.6%,43.5%,54.2%,57.8%,59.3%,27.9%,42%,24.1%,58.8%
CCCCOC(=O)c1c(C)[nH]c(/C=C2\N=C(c3ccc[nH]3)C=C2OC)c1C,,8.83% (active),,9.12% (active),-40.4% (active),-29.2% (active),-13.4% (active),12.6%,8.13% (active),-8.89% (active)
Nn1c(Nc2ccc(S(=O)(=O)Nc3ncccn3)cc2)nnc(/C=C/c2c(O)ccc3ccccc23)c1=O,,96.8%,58.6%,120%,91.9%,98.4%,93.2%,79.3%,70.7%,90.9%
COc1ccc2nc3ccccc3c(NCCNCCO)c2c1,,1.83% (active),-7.42% (active),-12.7% (active),-27.4% (active),6.25% (active),-60.4% (active),10.9%,10.1%,-7.03% (active)
CN(C)c1cc(NN=C(c2ccc(O)cc2)c2ccc(O)cc2)c([N+](=O)[O-])cc1[N+](=O)[O-],,93.8%,1.38% (active),136%,50.1%,74.8%,135%,107%,97.6%,94.2%
CC1(C)CC[C@]2(C(N)=O)CC[C@]3(C)C(=CC[C@@H]4[C@@]5(C)C/C(=C/c6ccncc6)C(=O)C(C)(C)[C@@H]5CC[C@]43C)[C@@H]2C1,,-78.1% [100 µM] (active),,-89.5% [100 µM] (active),-82.5% [100 µM] (active),-58.3% [100 µM] (active),-80.4% [100 µM] (active),-10% [100 µM] (active),-13.6% [100 µM] (active),-52.8% [100 µM] (active)
Cc1cc2c(C(C)C)c(O)c(O)c(C=NCc3ccoc3)c2c(O)c1-c1c(C)cc2c(C(C)C)c(O)c(O)c(C=NCc3ccco3)c2c1O,,40.5%,36.2%,45.8%,25.3%,54%,80.1%,21%,14.5%,
CC[C@]1(O)CC2CN(CCc3c([nH]c4ccccc34)[C@@](C(=O)OC)(c3cc4c(cc3OC)N(C=O)[C@H]3[C@@](O)(C(=O)OC)[C@H](OC(C)=O)[C@]5(CC)C=CCN6CC[C@]43[C@@H]65)C2)C1 (stereo partly drawn),,26.6%,,74.2%,34.4%,48.9%,-17.9% (active),2.51% (active),21.6%,47.4%
Nc1ccc(NC(=O)c2ccccc2)c2c1C(=O)c1ccccc1C2=O,,97.8%,74.2%,96.1%,92.6%,96.7%,113%,91.1%,106%,76.3%
CC1(C)CC[C@]2(C(=O)O)CC[C@]3(C)C(=CC[C@@H]4[C@@]5(C)C/C(=C/c6cccnc6)[C@H](O)C(C)(C)[C@@H]5CC[C@]43C)[C@@H]2C1,,6.59% [100 µM] (active),-57.6% [100 µM] (active),1.87% [100 µM] (active),2.77% [100 µM] (active),5.69% [100 µM] (active),23.9% [100 µM],1.37% [100 µM] (active),4.37% [100 µM] (active),0.843% [100 µM] (active)
Cn1cc(-c2noc(C(=O)c3cn(C)c4ncc(Br)cc34)n2)c2ccccc21,,94.8%,79.3%,107%,102%,89.5%,75.3%,-49.1% (active),105%,85.5%
COc1ccc(CC(C#N)c2ccc(Cl)cc2)cc1 (stereo not drawn),,99.7%,,109%,102%,68.9%,49.7%,76.5%,72.7%,90%
C=C(C)[C@@H]1CC[C@]2(C(=O)OC)CC[C@]3(C)[C@H](CC[C@@H]4[C@@](C)(CCc5nn[nH]n5)[C@H](C(=C)C)CC[C@]43C)[C@@H]12,,-45.6% [100 µM] (active),-88.5% [100 µM] (active),8.06% [100 µM] (active),3.75% [100 µM] (active),-17.2% [100 µM] (active),-61.5% [100 µM] (active),1.92% [100 µM] (active),0.832% [100 µM] (active),0.298% [100 µM] (active)
